This is a sample that favours compounds with a hit; in the whole collection about 2.9% have one here.
PAFAH1B3 FP inh: PAFAH1B3 (human) inhibition. actives 0.28% (n = 340,000). Q15102. inhibition, % at 3.39 µM. recombinant PAFAH1B3, FP-rhodamine probe, fluorescence polarization;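 active means inhibition above the screen-wide average of all tested compounds plus 3 SD, cut at about 25% in these data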;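 further: 0% = enzyme with DMSO only and 100% = wells lacking PAFAH1B3 protein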
pPAFAH FP inh: pPAFAH (human) enzyme inhibition. actives 1.5% (n = 330,000). inhibition, % at 3.39 µM. recombinant pPAFAH, FP-rhodamine probe fluorescence polarization. Q13093;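 active means inhibition above the mean inhibition across the screen plus 3 SD, cut at about 25% in these data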;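 further: inhibitors block binding of the rhodamine activity-based probe so polarization drops; 0% = enzyme with DMSO and 100% = wells lacking pPAFAH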
Target sequence (Q13093 whole entry, looked up): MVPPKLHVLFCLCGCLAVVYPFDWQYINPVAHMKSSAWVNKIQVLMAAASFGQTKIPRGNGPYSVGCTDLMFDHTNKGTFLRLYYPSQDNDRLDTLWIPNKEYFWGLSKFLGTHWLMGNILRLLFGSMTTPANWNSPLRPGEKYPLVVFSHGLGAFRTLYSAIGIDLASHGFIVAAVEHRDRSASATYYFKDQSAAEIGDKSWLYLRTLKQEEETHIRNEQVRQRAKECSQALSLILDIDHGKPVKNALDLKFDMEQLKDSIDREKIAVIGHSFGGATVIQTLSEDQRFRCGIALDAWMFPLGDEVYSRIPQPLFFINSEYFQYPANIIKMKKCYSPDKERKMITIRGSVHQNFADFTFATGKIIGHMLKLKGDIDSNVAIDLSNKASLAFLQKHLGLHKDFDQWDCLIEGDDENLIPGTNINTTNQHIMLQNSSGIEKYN
EBNA-1 inh: blocks EBNA-1 binding to DNA. EBNA-1 DNA binding, fluorescence polarization. AID 1950. inhibition, % at 14.8 µM. actives 0.34% (n = 300,000); in the data active means inhibition above about 28%
PAFAH1B2 FP inh: blocks human PAF acetylhydrolase 1b catalytic subunit 2; P68402; recombinant PAFAH1B2, FP-rhodamine activity probe, fluorescence polarization; inhibition, % at 3.39 µM; actives 1.2% (n = 340,000);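 active means inhibition above the mean of all tested compounds plus 3 SD, cut at about 24% in these data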;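 further: 0% = enzyme with DMSO and 100% = wells lacking PAFAH1B2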
PAFAH2 FP inh: PAFAH2 (human) inhibition; recombinant PAFAH2, FP-rhodamine activity probe, fluorescence polarization; inhibition, % at 3.39 µM; Q99487; actives 0.99% (n = 340,000); AID 492956;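 active means inhibition above the mean over all tested compounds plus 3 SD, cut at about 30% in these data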;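 further: inhibitors block probe labeling of enzyme so polarization drops; 0% = enzyme with DMSO and 100% = wells lacking PAFAH2 protein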
ZTA counter: blocks Epstein-Barr virus ZTA, an EBNA-1 counter-screen; P03206; ZTA-DNA binding, fluorescence polarization; inhibition, % at 11 µM; actives 0.15% (n = 320,000); AID 2234; in the data active means inhibition above about 33%
pPAFAH confirm: confirmation of human plasma PAF acetylhydrolase (pPAFAH) inhibitors; recombinant pPAFAH, FP-Rh probe fluorescence polarization; inhibition, % at 3.39 µM; AID 463230; actives 72% (n = 2,300); shares compounds with pPAFAH FP inh;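 active means mean inhibition of the triplicate above the hit cutoff set for the earlier primary screen, cut at about 25% in these data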;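 further: 0% = enzyme with DMSO and 100% = wells lacking pPAFAH enzyme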
* = called active by the depositor; nt = no result given.

SMILES	PAFAH1B3 FP inh	pPAFAH FP inh	EBNA-1 inh	PAFAH1B2 FP inh	PAFAH2 FP inh	ZTA counter	pPAFAH confirm
COc1ccccc1NC(=O)CSc1nc2c(sc3ccccc32)c(=O)n1CCN(C)C	12	-2	10	-1	1	5	nt
COc1ccccc1NC(=O)c1cc2c(CO)cnc(C)c2oc1=Nc1cc(OC)c(OC)c(OC)c1	16	17	2	5	-1	14	nt
Cc1ccnc(NS(=O)(=O)c2cc(C(F)(F)F)ccc2Cl)c1	nt	-1	-4	nt	nt	-9	nt
O=C(NCCCN1CCOCC1)c1cc(S(=O)(=O)N2CCOCC2)ccc1Cl	-3	1	nt	2	1	nt	nt
CC(C)(CNCc1ccccc1)NS(=O)(=O)c1ccc(Cl)cc1	5	8	nt	12	7	nt	nt
O=C(OCc1cc(=O)n2ccsc2n1)c1ccccc1NCCO	4	74*	nt	4	4	nt	4
COc1ccc(CCNC(=O)CCCOc2ccc(Cl)cc2)cc1OC	0	6	-12	8	8	-10	nt
COc1cc(C(=O)Oc2c(CN3CCOCC3)cc(Cl)c3cccnc23)cc(OC)c1OC	5	40*	3	1	4	-2	5
CCOC(=O)Cc1csc(SCC(=O)Nc2nccs2)n1	5	2	-2	7	0	2	nt
c1cc2c(cc1C1CCCCC1)c1c3n2CCCNC3CCC1 (centres undefined)	5	45*	-6	6	4	-3	20
COCC1CCCCN1C(=O)c1cccc(OC2CCN(C(=O)C3CC3)CC2)c1 (centres undefined)	6	4	-3	-1	3	-12	nt
Clc1ccc(CNc2ccc(CNc3ncn[nH]3)cc2)c(Cl)c1	6	37*	3	8	1	2	20
O=C(Nc1cccc(S(=O)(=O)NC2=NCCC2)c1)c1cc(-c2ccco2)nc2ccccc12	8	43*	-1	0	4	-14	22
COc1ccccc1N=Nc1ccc(O)c2ncccc12	18	44*	-6	6	6	-14	25*
CC(OC(=O)/C=C/c1ccccc1)C(=O)N1CCc2ccccc21 (centres undefined)	2	-1	-6	4	5	-16	nt
CC(=O)c1ccc(NC(=O)c2ccc3nc(-c4ccco4)c(-c4ccco4)nc3c2)cc1	23	62*	26	6	15	3	50*
Cc1ccc(OCC(=O)N/N=C/C=C/c2ccco2)cc1	-1	51*	-9	-2	9	-8	17
Cn1ccnc1COc1ccc(/C=N/O)cc1	0	2	-9	4	3	-4	nt
O=C(NC(=S)NNC(=O)c1cc2ccccc2cc1O)c1ccco1	15	39*	7	5	16	6	37*
Cc1cc(C(=O)N/N=C2\CC(=O)CC(C)(C)C2)c(C)n1-c1ccccc1	-9	37*	-6	6	11	-23	34*
O=C(c1cc(O)c(O)c([N+](=O)[O-])c1)c1ccccc1F	29*	59*	5	14	68*	9	81*
Nc1ccc(N2CCN(C(=O)c3ccco3)CC2)cc1	6	37*	3	1	0	-1	6
O=C(NCc1cccnc1)c1ccc(-c2ccccc2[N+](=O)[O-])o1	11	56*	6	-5	-7	-1	3
COc1ccc(N2C(=NC(=O)C(C)Oc3ccccc3)SC3CS(=O)(=O)CC32)cc1 (centres undefined)	-4	4	4	2	6	-1	nt
O=C(O)CSCC(=O)N(Cc1ccccc1)c1nc(-c2ccccc2)c(-c2ccccc2)s1	3	54*	-17	23	-6	-1	54*
FC(F)C(F)(F)C(F)(F)C(F)(F)c1cc(-c2ccccc2)n[nH]1	4	56*	-2	-5	1	-5	50*

Screening results: PubChem BioAssay, The Scripps Research Institute Molecular Screening Center
